# PubChem BioAssay
# “And” between values parts separate entries of the source, which are not always exact repeats. Equal entries are not always repeated. A number with no mark means an inactive call. Inconclusive results are not listed. The source made the active and inactive calls.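 How the source made its calls, unless noted: active means compounds whose cell count with miR-34 switched on is under 0.7 times the count with it off; inactive means the rest.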
# Assay: viability loss in pontine glioma line – cell-based, SU-DIPG-XIII, MIPE5.0, CellTiter-Glo, qHTS, dose response (AID 1347064; cut-off not given, nearly all actives have AC50 up to about 23 µM)
# Settings: CellTiter-Glo ATP luminescence
row,SMILES,outcome
1,COC(=O)[C@H](c1ccccc1Cl)N1CCc2sccc2C1,inactive
2,COc1ccc(/C=C/C(=O)Nc2ccccc2C(=O)O)cc1OC,inactive
3,CC1=C(/C=C/C(C)=C/C=C/C(C)=C\C(=O)O)C(C)(C)CCC1,inactive
4,CN(C)c1nc(N(C)C)nc(N(C)C)n1,inactive
5,CS(=O)(=O)c1ccc(C2=C(c3ccccc3)C(=O)OC2)cc1,inactive
6,Nc1ncnc2c1ncn2[C@@H]1O[C@H](CO)[C@@H](O)[C@@H]1O,inactive
7,CCc1ccc(CCOc2ccc(CC3SC(=O)NC3=O)cc2)nc1 (centres undefined),inactive
8,C[C@H]1COc2c(N3CCN(C)CC3)c(F)cc3c(=O)c(C(=O)O)cn1c23,inactive
9,CC(C(=O)O)c1ccc(-c2ccccc2)c(F)c1 (centres undefined),inactive

# Assay: viability loss in pontine glioma line – cell-based, SU-DIPG-XXV, MIPE5.0, CellTiter-Glo, qHTS, dose response (AID 1347065; cut-off not given, nearly all actives have AC50 up to about 26 µM;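 further: cells exposed to compound for 48 hours before ATP readout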)
# Settings: CellTiter-Glo ATP luminescence
SMILES,outcome,AC50
COC(=O)[C@H](c1ccccc1Cl)N1CCc2sccc2C1,inactive,–
COc1ccc(/C=C/C(=O)Nc2ccccc2C(=O)O)cc1OC,inactive,–
CC1=C(/C=C/C(C)=C/C=C/C(C)=C\C(=O)O)C(C)(C)CCC1,–,6.61 µM (active)
CN(C)c1nc(N(C)C)nc(N(C)C)n1,inactive,–
CS(=O)(=O)c1ccc(C2=C(c3ccccc3)C(=O)OC2)cc1,inactive,–
Nc1ncnc2c1ncn2[C@@H]1O[C@H](CO)[C@@H](O)[C@@H]1O,inactive,–
CCc1ccc(CCOc2ccc(CC3SC(=O)NC3=O)cc2)nc1 (centres undefined),inactive,–
C[C@H]1COc2c(N3CCN(C)CC3)c(F)cc3c(=O)c(C(=O)O)cn1c23,inactive,–
CC(C(=O)O)c1ccc(-c2ccccc2)c(F)c1 (centres undefined),inactive,–

# Assay: growth inhibition of DIPG cells – cell-based, MIPE4.0 library, CellTiter-Glo luminescence, qHTS (AID 1347066; cut-off not given, nearly all actives have AC50 up to about 30 µM;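 further: cells exposed to compound for 48 hours before readout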)
# Settings: SU-DIPG-VI viability, CellTiter-Glo ATP luminescence
row,SMILES,outcome
1,COC(=O)[C@H](c1ccccc1Cl)N1CCc2sccc2C1,inactive
2,CC1=C(/C=C/C(C)=C/C=C/C(C)=C\C(=O)O)C(C)(C)CCC1,inactive
3,CC[C@H]1OC(=O)[C@H](C)[C@@H](O[C@H]2C[C@@](C)(OC)[C@@H](O)[C@H](C)O2)[C@H](C)[C@@H](O[C@@H]2O[C@H](C)C[C@H](N(C)C)[C@H]2O)[C@](C)(OC)C[C@@H](C)C(=O)[C@H](C)[C@@H](O)[C@]1(C)O,inactive
4,CS(=O)(=O)c1ccc(C2=C(c3ccccc3)C(=O)OC2)cc1,inactive
5,CCc1ccc(CCOc2ccc(CC3SC(=O)NC3=O)cc2)nc1 (centres undefined),inactive
6,C[C@H]1COc2c(N3CCN(C)CC3)c(F)cc3c(=O)c(C(=O)O)cn1c23,inactive
7,CC(C(=O)O)c1ccc(-c2ccccc2)c(F)c1 (centres undefined),inactive

# Assay: JHH-DIPG-1 glioma cell viability, MIPE5.0 library, CellTiter-Glo luminescence, qHTS (AID 1347067; cut-off not given, nearly all actives have AC50 up to about 26 µM;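 further: cells exposed to compound for 48 hours before readout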)
# Settings: JHH-DIPG-1 glioma viability, CellTiter-Glo ATP luminescence
row,SMILES,outcome
1,COC(=O)[C@H](c1ccccc1Cl)N1CCc2sccc2C1,inactive
2,COc1ccc(/C=C/C(=O)Nc2ccccc2C(=O)O)cc1OC,inactive
3,CC1=C(/C=C/C(C)=C/C=C/C(C)=C\C(=O)O)C(C)(C)CCC1,inactive
4,CN(C)c1nc(N(C)C)nc(N(C)C)n1,inactive
5,CS(=O)(=O)c1ccc(C2=C(c3ccccc3)C(=O)OC2)cc1,inactive
6,Nc1ncnc2c1ncn2[C@@H]1O[C@H](CO)[C@@H](O)[C@@H]1O,inactive
7,CCc1ccc(CCOc2ccc(CC3SC(=O)NC3=O)cc2)nc1 (centres undefined),inactive
8,C[C@H]1COc2c(N3CCN(C)CC3)c(F)cc3c(=O)c(C(=O)O)cn1c23,inactive
9,CC(C(=O)O)c1ccc(-c2ccccc2)c(F)c1 (centres undefined),inactive

# Assay: growth inhibition of DIPG cells – cell-based, MIPE5.0 library, qHTS (AID 1347068; cut-off not given, nearly all actives have IC50 up to about 30 µM)
# Settings: SU-DIPG-XXV viability
row,SMILES,outcome
1,COC(=O)[C@H](c1ccccc1Cl)N1CCc2sccc2C1,inactive
2,COc1ccc(/C=C/C(=O)Nc2ccccc2C(=O)O)cc1OC,inactive
3,CC1=C(/C=C/C(C)=C/C=C/C(C)=C\C(=O)O)C(C)(C)CCC1,inactive
4,CN(C)c1nc(N(C)C)nc(N(C)C)n1,inactive
5,CS(=O)(=O)c1ccc(C2=C(c3ccccc3)C(=O)OC2)cc1,inactive
6,Nc1ncnc2c1ncn2[C@@H]1O[C@H](CO)[C@@H](O)[C@@H]1O,inactive
7,C[C@H]1COc2c(N3CCN(C)CC3)c(F)cc3c(=O)c(C(=O)O)cn1c23,inactive
8,CC(C(=O)O)c1ccc(-c2ccccc2)c(F)c1 (centres undefined),inactive

# Assay: viability loss with induced miR-34 in A549 – imaging, A549 dox-inducible miR-34, nuclei and caspase counts, primary screen (AID 1347080)
# Settings: A549 miR-34 inducible, Hoechst nuclei count, 48 h; active compounds read low; cell number ratio, induced over uninduced
row,SMILES,fold change
1,COC(=O)[C@H](c1ccccc1Cl)N1CCc2sccc2C1,0.979 and 0.893 and 0.849
2,COc1ccc(C[C@H](N)C(=O)N[C@H]2[C@@H](O)[C@H](n3cnc4c(N(C)C)ncnc43)O[C@@H]2CO)cc1,1.03 and 1.04
3,Cc1cccc(C)c1NC(=O)C1CCCCN1C (centres undefined),0.977 and 0.928 and 0.875
4,O=c1ccc2ccc(O)c(O)c2o1,0.898 and 0.94
5,CC[C@H]1OC(=O)[C@H](C)[C@@H](O[C@H]2C[C@@](C)(OC)[C@@H](O)[C@H](C)O2)[C@H](C)[C@@H](O[C@@H]2O[C@H](C)C[C@H](N(C)C)[C@H]2O)[C@](C)(OC)C[C@@H](C)C(=O)[C@H](C)[C@@H](O)[C@]1(C)O,0.89 and 0.856
6,Cc1occc(=O)c1O,1.32
7,Nc1ncnc2c1ncn2[C@@H]1O[C@H](CO)[C@@H](O)[C@@H]1O,0.95 and 0.835 and 0.86
8,C[N+]1(C)CCCC(OC(=O)C(O)(c2ccccc2)c2ccccc2)C1 (centres undefined),0.951 and 0.851 and 0.901
9,CCCCC(=O)N(Cc1ccc(-c2ccccc2-c2nn[nH]n2)cc1)[C@H](C(=O)O)C(C)C,0.954 and 0.853
10,C[C@H]1COc2c(N3CCN(C)CC3)c(F)cc3c(=O)c(C(=O)O)cn1c23,0.893 and 0.857
11,O=[N+]([O-])c1cccc2cn[nH]c12,1.03 and 0.867 and 0.91
12,COc1ccc(-c2cc(=O)c3c(OC)c(OC)c(OC)c(OC)c3o2)cc1OC,0.981 and 0.97
